# Reference: PMC7862700, “An all-to-all approach to the identification of sequence-specific readers for epigenetic DNA modifications on cytosine”
# Assays:
# Assay in all cases: DAPPL (digital affinity profiling via proximity ligation, sequencing); 10 mM Tris-HCl pH 7.5, 50 mM NaCl, 1 mM DTT, 4% glycerol, room temperature, 30 min; GST-TFs on glutathione beads, 16-mer random dsDNA library, 0.1% formaldehyde crosslink after washing; high values mean tight binding
# Settings in all cases: protein: recombinant; tags: N-terminal GST; dsDNA, one strand shown
# FEV = biological target: T1, FEV (Homo sapiens, UniProt Q99581 1-238)
# T1 sequence: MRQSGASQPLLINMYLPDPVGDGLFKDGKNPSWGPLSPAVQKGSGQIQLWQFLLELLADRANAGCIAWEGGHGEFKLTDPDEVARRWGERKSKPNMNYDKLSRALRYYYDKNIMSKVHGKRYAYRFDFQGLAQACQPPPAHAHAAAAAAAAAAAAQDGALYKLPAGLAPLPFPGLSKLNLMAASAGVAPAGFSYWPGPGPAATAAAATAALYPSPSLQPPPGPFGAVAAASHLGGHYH
# Method in brief: (§1)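 Sequencing on an Illumina NextSeq500 followed washing, crosslinking with 0.1% formaldehyde, proximity ligation (BsaI/T4 ligase, 1 h, 37 °C) and PCR amplification of pools that had been incubated for 30 min at room temperature with 200 nmole of a random double-stranded 16-mer DNA library in Tris/NaCl/DTT/glycerol buffer. Each pool held DNA-barcoded human transcription factors, expressed in yeast as GST fusions and captured on glutathione beads, plus a tag-only sample. Binding signal is a hexamer's read frequency for a factor divided by its frequency in the tag-only sample.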
# ETV5 = ETV5 (Homo sapiens, UniProt P41161 1-510)
# Chain of ETV5 (P41161 whole entry): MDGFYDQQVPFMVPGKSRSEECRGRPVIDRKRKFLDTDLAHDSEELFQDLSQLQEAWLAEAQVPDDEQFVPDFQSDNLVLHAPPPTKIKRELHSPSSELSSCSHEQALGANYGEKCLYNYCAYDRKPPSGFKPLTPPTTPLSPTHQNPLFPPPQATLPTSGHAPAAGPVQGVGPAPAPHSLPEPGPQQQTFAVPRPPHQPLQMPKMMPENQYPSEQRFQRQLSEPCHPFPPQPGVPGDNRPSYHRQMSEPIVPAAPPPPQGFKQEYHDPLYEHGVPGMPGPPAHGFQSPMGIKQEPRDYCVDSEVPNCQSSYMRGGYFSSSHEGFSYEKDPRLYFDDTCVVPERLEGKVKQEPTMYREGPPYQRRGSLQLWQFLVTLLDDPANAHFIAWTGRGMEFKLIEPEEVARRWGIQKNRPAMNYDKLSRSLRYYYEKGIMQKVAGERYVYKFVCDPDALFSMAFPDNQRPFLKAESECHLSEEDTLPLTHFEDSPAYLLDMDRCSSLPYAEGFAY
# Method in brief: as §1
# SPIC = biological target: T2, SPIC (Homo sapiens, UniProt Q8N5J4 1-248)
# T2 sequence: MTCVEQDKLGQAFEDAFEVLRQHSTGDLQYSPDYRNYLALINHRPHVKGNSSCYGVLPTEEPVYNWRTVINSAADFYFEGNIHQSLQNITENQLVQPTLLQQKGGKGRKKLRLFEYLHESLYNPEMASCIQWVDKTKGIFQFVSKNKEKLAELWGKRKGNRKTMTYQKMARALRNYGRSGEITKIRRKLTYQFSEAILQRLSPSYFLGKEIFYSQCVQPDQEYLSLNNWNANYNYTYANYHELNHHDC
# Method in brief: as §1
# ELF4 = ELF4 (Homo sapiens, UniProt Q99607 1-663)
# Chain of ELF4 (Q99607 whole entry): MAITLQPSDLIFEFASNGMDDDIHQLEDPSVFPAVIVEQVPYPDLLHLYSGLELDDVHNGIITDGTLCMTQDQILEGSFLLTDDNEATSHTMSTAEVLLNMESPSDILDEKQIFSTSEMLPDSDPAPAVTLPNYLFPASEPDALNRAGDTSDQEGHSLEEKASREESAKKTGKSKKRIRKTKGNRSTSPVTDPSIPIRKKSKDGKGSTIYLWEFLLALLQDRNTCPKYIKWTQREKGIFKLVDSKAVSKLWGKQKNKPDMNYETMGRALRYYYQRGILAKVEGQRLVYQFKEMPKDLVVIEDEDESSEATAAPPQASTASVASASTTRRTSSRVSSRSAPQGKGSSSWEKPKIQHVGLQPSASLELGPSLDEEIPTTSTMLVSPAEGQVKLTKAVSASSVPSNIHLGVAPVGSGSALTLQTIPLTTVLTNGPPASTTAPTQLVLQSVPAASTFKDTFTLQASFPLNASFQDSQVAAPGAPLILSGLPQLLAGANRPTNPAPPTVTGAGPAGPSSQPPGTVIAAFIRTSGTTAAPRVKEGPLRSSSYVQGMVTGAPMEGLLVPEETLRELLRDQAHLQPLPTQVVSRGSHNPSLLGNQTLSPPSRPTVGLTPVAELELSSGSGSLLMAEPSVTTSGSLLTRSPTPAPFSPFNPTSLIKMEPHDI
# Method in brief: as §1
# ELK4 = biological target: T3, ELK4 (Homo sapiens, UniProt P28324-2 1-405)
# T3 sequence: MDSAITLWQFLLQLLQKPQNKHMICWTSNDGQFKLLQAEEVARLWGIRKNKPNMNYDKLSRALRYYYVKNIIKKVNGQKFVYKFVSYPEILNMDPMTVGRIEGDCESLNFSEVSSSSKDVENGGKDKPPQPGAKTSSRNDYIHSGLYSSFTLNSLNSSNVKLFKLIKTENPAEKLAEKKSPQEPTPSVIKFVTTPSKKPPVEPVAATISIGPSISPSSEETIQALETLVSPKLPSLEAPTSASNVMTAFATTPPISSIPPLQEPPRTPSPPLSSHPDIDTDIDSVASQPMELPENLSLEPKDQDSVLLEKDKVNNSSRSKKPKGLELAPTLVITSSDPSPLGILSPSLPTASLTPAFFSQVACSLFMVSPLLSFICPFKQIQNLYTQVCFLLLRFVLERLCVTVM
# Method in brief: as §1
# ETV2 = biological target: T4, ETV2 (Homo sapiens, UniProt O00321 1-342)
# T4 sequence: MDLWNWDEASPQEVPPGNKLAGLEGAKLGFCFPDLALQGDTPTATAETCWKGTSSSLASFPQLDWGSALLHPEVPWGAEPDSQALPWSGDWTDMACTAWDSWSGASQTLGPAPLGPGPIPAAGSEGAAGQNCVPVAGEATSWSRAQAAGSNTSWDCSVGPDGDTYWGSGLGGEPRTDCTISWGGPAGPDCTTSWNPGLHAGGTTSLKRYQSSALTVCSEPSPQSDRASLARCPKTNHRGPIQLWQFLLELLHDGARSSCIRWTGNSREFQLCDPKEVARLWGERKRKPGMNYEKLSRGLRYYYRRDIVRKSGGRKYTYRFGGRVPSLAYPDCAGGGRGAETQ
# Method in brief: as §1
# ELF3 = biological target: T5, ELF3 (Homo sapiens, UniProt P78545 1-371)
# T5 sequence: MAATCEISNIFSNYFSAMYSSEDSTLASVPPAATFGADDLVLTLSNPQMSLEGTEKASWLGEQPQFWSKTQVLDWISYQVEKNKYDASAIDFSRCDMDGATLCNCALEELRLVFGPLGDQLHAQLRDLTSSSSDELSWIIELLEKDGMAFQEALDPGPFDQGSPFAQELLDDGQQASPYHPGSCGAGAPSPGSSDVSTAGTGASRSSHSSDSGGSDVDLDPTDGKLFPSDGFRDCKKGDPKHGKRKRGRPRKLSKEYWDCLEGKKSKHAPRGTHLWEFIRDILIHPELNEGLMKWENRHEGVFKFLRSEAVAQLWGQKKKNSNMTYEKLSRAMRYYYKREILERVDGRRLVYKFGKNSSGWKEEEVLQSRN
# Method in brief: as §1
# CRX = CRX (Homo sapiens, UniProt O43186 1-299)
# Chain of CRX (O43186 whole entry): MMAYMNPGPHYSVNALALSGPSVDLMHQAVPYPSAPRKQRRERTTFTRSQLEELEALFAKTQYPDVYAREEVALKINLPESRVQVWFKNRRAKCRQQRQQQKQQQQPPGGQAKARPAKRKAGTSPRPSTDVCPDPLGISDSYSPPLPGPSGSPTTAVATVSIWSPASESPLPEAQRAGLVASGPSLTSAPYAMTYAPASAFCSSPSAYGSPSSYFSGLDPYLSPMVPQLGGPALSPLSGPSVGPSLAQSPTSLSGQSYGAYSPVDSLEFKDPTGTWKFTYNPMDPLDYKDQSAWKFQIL
# Method in brief: as §1
# ETV1 = ETV1 (Homo sapiens, UniProt P50549 1-477)
# Chain of ETV1 (P50549 whole entry): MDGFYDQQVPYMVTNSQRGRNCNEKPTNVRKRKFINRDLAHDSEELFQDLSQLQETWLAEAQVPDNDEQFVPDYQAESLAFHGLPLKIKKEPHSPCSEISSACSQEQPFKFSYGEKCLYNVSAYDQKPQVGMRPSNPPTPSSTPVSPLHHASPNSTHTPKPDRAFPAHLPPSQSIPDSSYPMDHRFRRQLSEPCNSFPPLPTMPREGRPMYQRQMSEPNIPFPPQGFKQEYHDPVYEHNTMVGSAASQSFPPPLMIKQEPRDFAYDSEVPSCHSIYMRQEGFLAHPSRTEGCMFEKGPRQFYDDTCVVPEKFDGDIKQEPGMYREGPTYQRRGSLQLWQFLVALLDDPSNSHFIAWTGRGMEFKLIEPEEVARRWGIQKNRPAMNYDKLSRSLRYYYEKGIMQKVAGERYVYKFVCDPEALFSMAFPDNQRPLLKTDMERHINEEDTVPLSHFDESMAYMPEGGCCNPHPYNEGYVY
# Method in brief: as §1
# ERF = biological target: T6, ERF (Homo sapiens, UniProt P50548 1-548)
# T6 sequence: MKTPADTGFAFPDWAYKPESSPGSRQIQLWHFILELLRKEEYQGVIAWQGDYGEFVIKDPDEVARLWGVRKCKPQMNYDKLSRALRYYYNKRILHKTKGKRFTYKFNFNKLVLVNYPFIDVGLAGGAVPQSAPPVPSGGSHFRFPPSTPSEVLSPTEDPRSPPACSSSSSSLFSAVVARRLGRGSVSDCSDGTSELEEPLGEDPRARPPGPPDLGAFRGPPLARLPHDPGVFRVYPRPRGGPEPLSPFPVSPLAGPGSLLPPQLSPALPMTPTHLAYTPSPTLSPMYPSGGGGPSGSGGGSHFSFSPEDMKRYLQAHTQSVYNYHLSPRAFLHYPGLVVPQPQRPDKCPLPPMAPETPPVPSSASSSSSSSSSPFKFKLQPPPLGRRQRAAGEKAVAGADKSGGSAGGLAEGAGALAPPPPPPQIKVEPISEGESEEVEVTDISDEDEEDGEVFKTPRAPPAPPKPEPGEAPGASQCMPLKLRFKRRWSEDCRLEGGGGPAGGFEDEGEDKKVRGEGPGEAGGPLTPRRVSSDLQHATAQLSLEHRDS
# Method in brief: as §1
# ETV3L = biological target: T7, ETV3L (Homo sapiens, UniProt Q6ZN32 1-361)
# T7 sequence: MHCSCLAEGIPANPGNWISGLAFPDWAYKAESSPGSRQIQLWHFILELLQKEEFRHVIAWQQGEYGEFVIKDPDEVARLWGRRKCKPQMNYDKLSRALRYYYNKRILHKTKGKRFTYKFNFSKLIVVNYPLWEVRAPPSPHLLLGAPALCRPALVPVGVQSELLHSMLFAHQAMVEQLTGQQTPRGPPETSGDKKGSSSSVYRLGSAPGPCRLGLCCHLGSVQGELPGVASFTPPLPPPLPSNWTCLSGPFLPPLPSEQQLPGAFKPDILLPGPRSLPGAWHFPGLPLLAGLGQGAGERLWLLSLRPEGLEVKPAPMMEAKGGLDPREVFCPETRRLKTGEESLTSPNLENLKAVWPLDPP
# Method in brief: as §1
# ETS2 = biological target: T8, ETS2 (Homo sapiens, UniProt P15036 1-469)
# T8 sequence: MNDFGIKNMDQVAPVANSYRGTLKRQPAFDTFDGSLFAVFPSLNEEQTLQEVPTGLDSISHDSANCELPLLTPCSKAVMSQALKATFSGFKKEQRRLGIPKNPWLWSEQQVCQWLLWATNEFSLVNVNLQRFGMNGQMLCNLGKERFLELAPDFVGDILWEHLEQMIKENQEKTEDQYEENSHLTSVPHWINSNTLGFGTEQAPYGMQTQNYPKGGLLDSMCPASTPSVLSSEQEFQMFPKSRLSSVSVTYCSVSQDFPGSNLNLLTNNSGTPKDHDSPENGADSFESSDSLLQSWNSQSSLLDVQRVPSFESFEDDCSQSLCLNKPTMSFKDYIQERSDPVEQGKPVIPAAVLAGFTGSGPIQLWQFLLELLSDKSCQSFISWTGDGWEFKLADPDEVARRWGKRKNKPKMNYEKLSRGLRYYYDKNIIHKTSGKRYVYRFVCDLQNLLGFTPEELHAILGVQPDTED
# Method in brief: as §1
# SPDEF = biological target: T9, SPDEF (Homo sapiens, UniProt O95238 1-335)
# T9 sequence: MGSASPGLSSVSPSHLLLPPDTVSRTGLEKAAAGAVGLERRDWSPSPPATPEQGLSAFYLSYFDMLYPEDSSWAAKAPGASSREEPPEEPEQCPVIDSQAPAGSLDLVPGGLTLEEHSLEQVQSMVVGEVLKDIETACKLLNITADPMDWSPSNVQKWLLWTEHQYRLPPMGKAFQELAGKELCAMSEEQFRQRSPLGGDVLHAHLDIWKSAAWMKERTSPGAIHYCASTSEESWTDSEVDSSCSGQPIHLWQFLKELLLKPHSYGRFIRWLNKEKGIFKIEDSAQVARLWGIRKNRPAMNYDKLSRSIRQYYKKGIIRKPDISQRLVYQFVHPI
# Method in brief: as §1
# ETV7 = biological target: T10, ETV7 (Homo sapiens, UniProt Q9Y603 1-341)
# T10 sequence: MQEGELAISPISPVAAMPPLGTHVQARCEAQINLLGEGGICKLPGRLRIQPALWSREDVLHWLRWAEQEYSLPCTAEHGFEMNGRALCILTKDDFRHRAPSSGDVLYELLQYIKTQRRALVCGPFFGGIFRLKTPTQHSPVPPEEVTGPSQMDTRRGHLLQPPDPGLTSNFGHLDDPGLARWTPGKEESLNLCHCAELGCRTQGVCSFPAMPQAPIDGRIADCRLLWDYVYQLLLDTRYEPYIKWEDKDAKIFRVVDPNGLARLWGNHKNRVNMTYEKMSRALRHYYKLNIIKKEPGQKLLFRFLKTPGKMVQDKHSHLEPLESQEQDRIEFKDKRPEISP
# Method in brief: as §1
# ELF5 = biological target: T11, ELF5 (Homo sapiens, UniProt Q9UKW6-2 1-255)
# T11 sequence: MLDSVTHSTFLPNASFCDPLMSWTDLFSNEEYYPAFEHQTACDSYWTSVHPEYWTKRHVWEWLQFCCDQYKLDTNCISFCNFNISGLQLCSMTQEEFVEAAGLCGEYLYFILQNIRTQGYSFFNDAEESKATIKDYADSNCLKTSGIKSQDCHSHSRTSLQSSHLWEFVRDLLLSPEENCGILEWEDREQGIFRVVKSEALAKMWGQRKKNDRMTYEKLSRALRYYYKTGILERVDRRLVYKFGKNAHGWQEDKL
# Method in brief: as §1
# ETV3 = biological target: T12, ETV3 (Homo sapiens, UniProt P41162-2 1-143)
# T12 sequence: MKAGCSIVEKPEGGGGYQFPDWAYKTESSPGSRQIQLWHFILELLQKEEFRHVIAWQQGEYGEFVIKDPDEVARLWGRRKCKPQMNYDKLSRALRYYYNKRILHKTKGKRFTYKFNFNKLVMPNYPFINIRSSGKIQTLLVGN
# Method in brief: as §1
# ETV6 = ETV6 (Homo sapiens, UniProt P41212 1-452)
# Chain of ETV6 (P41212 whole entry): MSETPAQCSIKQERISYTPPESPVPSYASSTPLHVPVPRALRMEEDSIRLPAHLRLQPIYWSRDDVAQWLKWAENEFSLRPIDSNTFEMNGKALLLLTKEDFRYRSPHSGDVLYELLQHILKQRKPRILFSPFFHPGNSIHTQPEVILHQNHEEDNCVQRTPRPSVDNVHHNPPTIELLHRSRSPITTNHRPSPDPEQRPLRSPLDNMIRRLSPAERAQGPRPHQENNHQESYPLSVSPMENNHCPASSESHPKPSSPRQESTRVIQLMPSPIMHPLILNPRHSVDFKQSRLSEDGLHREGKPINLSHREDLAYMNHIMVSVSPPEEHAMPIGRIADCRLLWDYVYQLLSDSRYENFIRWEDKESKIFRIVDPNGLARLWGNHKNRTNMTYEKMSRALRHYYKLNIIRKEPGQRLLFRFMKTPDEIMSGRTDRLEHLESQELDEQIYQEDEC
# Method in brief: as §1
Sequence,binding signal (FEV),binding signal (ETV5),binding signal (SPIC),binding signal (ELF4),binding signal (ELK4),binding signal (ETV2),binding signal (ELF3),binding signal (CRX),binding signal (ETV1),binding signal (ERF),binding signal (ETV3L),binding signal (ETS2),binding signal (SPDEF),binding signal (ETV7),binding signal (ELF5),binding signal (ETV3),binding signal (ETV6)
AAACGG,"1.42 fold enrichment (6-mer frequency, TF over GST control)","1.27 fold enrichment (6-mer frequency, TF over GST control)","1.19 fold enrichment (6-mer frequency, TF over GST control)","1.23 fold enrichment (6-mer frequency, TF over GST control)","1.19 fold enrichment (6-mer frequency, TF over GST control)","1.22 fold enrichment (6-mer frequency, TF over GST control)","1.28 fold enrichment (6-mer frequency, TF over GST control)","1.01 fold enrichment (6-mer frequency, TF over GST control)","1.27 fold enrichment (6-mer frequency, TF over GST control)","1.17 fold enrichment (6-mer frequency, TF over GST control)","1.23 fold enrichment (6-mer frequency, TF over GST control)","1.26 fold enrichment (6-mer frequency, TF over GST control)","1.25 fold enrichment (6-mer frequency, TF over GST control)","1.16 fold enrichment (6-mer frequency, TF over GST control)","1.25 fold enrichment (6-mer frequency, TF over GST control)","1.26 fold enrichment (6-mer frequency, TF over GST control)","1.28 fold enrichment (6-mer frequency, TF over GST control)"
ACCACT,"1.35 fold enrichment (6-mer frequency, TF over GST control)","1.29 fold enrichment (6-mer frequency, TF over GST control)","1.38 fold enrichment (6-mer frequency, TF over GST control)","1.31 fold enrichment (6-mer frequency, TF over GST control)","1.29 fold enrichment (6-mer frequency, TF over GST control)","1.27 fold enrichment (6-mer frequency, TF over GST control)","1.23 fold enrichment (6-mer frequency, TF over GST control)","1.04 fold enrichment (6-mer frequency, TF over GST control)","1.2 fold enrichment (6-mer frequency, TF over GST control)","1.22 fold enrichment (6-mer frequency, TF over GST control)","1.36 fold enrichment (6-mer frequency, TF over GST control)","1.29 fold enrichment (6-mer frequency, TF over GST control)","1.25 fold enrichment (6-mer frequency, TF over GST control)","1.24 fold enrichment (6-mer frequency, TF over GST control)","1.25 fold enrichment (6-mer frequency, TF over GST control)","1.24 fold enrichment (6-mer frequency, TF over GST control)","1.28 fold enrichment (6-mer frequency, TF over GST control)"
